PMC7862700, “An all-to-all approach to the identification of sequence-specific readers for epigenetic DNA modifications on cytosine”

What was measured:
Assay in all cases: DAPPL (digital affinity profiling via proximity ligation, sequencing); 10 mM Tris-HCl pH 7.5, 50 mM NaCl, 1 mM DTT, 4% glycerol, room temperature, 30 min; GST-TFs on glutathione beads, 16-mer random dsDNA library, 0.1% formaldehyde crosslink after washing; high values mean tight binding
Details in all cases: protein: recombinant; tags: N-terminal GST; dsDNA, one strand shown
ELK1 = biological target: T1, ELK1 (Homo sapiens, UniProt P19419 1-428)
T1 sequence: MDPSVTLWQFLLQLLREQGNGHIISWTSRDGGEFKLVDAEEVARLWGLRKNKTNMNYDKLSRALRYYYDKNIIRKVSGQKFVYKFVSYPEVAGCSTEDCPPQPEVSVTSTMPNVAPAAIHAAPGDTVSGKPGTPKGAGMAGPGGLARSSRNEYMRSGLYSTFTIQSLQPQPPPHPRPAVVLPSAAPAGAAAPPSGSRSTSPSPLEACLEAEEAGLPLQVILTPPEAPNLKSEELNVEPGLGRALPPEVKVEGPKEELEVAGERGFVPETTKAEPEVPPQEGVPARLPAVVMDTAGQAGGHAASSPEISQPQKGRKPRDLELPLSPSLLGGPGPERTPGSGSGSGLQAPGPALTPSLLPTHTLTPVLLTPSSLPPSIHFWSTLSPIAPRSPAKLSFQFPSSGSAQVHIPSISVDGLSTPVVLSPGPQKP
Summary of the method: (§1)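 Human transcription factors fused to GST were expressed in yeast, captured on glutathione beads, given DNA barcodes and pooled with a GST-only negative control. Pools were incubated with 200 nmole of a 16-mer random double-stranded DNA library in Tris/NaCl/DTT/glycerol buffer at room temperature for 30 min. They were then washed, crosslinked with 0.1% formaldehyde, proximity-ligated (BsaI/T4 ligase, 1 h, 37 °C), PCR-amplified and sequenced on an Illumina NextSeq500. Binding signal is each 6-mer's read frequency for a factor divided by its frequency for the GST control.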

GABPA = biological target: T2, GABPA (Homo sapiens, UniProt Q06546 1-454)
T2 sequence: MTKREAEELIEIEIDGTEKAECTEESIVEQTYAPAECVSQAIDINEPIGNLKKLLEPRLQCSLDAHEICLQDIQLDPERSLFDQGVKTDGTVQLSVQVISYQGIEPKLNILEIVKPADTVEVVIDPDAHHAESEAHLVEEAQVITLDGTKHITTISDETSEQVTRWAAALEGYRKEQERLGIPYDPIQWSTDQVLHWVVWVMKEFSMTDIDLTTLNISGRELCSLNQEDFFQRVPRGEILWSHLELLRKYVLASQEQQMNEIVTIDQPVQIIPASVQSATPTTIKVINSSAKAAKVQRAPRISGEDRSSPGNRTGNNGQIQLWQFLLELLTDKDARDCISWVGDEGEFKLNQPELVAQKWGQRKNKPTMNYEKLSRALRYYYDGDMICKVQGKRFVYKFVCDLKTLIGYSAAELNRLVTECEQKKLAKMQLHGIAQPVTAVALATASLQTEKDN
Summary of the method: as §1

ERG = biological target: T3, ERG (Homo sapiens, UniProt P11308 1-479)
T3 sequence: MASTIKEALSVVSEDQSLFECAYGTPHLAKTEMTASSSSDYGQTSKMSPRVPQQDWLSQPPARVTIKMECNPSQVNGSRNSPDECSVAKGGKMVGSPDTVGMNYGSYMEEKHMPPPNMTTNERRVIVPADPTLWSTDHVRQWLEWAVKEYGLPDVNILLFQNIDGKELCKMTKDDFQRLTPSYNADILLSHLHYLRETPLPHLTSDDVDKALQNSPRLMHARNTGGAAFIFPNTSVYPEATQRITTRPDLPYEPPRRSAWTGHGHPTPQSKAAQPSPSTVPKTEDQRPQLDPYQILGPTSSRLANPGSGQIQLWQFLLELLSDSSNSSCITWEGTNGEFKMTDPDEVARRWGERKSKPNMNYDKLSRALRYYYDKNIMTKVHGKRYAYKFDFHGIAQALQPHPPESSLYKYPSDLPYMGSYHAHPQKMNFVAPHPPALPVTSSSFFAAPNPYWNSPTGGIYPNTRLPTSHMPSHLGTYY
Summary of the method: as §1

ELF1 = ELF1 (Homo sapiens, UniProt P32519 1-619)
ELF1, sequence (P32519 whole entry): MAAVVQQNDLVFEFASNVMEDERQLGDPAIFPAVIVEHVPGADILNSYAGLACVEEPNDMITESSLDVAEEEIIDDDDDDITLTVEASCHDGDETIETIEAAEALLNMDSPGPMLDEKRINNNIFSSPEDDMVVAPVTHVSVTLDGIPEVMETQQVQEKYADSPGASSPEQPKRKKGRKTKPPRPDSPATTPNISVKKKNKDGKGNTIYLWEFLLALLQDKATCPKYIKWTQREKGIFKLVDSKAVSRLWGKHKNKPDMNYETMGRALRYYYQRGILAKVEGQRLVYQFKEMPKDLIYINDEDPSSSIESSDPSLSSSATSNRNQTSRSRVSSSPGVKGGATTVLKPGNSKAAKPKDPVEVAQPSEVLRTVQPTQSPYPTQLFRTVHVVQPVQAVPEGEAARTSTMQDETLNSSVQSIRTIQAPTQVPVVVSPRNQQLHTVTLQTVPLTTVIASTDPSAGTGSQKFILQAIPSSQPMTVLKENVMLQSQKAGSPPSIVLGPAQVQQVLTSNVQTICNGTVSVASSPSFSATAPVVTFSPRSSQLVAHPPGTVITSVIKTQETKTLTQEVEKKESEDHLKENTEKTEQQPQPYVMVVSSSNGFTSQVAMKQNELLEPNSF
Summary of the method: as §1

EHF = biological target: T4, EHF (Homo sapiens, UniProt Q9NZC4 1-300)
T4 sequence: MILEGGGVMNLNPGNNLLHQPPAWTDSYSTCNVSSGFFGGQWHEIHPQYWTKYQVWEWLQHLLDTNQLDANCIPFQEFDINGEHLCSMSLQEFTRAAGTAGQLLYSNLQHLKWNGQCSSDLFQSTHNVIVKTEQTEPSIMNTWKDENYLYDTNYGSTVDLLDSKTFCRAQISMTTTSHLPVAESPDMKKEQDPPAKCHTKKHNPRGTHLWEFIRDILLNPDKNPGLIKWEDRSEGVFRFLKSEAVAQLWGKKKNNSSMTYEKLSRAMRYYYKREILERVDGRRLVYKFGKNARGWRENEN
Summary of the method: as §1

SPIB = SPIB (Homo sapiens, UniProt Q01892 1-262)
SPIB, sequence (Q01892 whole entry): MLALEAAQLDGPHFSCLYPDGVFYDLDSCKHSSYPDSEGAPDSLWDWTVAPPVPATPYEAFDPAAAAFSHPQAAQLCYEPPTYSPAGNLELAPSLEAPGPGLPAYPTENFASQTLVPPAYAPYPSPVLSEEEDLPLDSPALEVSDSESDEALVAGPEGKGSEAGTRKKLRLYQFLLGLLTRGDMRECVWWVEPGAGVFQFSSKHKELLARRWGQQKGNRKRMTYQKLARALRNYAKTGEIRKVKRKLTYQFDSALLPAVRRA
Summary of the method: as §1

FEV = biological target: T5, FEV (Homo sapiens, UniProt Q99581 1-238)
T5 sequence: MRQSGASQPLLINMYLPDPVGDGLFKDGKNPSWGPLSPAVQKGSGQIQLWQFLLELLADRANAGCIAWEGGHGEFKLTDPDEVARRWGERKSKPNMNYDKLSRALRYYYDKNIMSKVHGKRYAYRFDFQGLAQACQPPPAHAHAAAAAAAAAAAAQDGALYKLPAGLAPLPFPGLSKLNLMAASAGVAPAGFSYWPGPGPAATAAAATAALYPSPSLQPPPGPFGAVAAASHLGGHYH
Summary of the method: as §1

ETV5 = ETV5 (Homo sapiens, UniProt P41161 1-510)
ETV5, sequence (P41161 whole entry): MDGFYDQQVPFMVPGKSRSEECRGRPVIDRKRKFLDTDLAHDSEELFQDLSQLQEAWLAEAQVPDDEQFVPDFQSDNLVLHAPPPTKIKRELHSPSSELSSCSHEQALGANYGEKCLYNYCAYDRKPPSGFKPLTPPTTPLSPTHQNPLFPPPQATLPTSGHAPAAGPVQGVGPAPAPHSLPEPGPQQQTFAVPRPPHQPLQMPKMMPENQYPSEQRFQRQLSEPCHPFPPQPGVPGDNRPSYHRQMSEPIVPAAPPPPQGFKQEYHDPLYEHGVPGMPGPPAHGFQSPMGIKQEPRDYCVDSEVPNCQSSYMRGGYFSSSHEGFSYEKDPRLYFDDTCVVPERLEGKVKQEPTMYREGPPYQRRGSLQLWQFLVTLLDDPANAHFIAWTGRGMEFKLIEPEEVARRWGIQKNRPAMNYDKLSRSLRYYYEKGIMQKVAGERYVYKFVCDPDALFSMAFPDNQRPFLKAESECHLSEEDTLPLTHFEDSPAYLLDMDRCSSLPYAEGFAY
Summary of the method: as §1

ELF4 = ELF4 (Homo sapiens, UniProt Q99607 1-663)
ELF4, sequence (Q99607 whole entry): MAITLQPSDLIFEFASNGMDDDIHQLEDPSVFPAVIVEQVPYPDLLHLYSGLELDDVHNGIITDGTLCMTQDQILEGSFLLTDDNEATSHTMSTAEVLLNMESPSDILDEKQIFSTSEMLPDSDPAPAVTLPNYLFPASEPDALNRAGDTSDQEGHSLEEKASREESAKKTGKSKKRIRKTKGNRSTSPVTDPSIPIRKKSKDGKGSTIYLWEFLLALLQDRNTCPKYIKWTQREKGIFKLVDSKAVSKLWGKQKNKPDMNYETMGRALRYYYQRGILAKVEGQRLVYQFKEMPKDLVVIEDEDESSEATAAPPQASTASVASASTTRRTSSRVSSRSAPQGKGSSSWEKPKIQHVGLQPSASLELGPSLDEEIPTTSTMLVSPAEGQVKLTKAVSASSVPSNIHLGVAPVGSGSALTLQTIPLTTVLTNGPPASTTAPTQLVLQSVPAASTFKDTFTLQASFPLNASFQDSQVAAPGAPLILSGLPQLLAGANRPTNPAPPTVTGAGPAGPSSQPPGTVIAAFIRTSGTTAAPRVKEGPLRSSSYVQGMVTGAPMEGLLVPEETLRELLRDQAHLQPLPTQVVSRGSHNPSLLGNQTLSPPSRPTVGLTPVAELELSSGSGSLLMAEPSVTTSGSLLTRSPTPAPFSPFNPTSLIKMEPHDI
Summary of the method: as §1

ELK4 = biological target: T6, ELK4 (Homo sapiens, UniProt P28324-2 1-405)
T6 sequence: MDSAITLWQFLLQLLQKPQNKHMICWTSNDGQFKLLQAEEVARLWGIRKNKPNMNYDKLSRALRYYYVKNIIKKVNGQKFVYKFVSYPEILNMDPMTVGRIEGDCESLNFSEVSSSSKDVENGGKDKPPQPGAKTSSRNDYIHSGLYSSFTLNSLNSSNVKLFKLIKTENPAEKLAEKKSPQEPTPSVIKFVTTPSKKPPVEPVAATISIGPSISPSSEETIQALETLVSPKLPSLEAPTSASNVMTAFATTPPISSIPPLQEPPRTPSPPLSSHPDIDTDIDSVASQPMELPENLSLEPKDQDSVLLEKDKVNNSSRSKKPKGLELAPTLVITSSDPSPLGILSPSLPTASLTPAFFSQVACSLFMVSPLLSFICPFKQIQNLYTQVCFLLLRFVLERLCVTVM
Summary of the method: as §1

ELF3 = biological target: T7, ELF3 (Homo sapiens, UniProt P78545 1-371)
T7 sequence: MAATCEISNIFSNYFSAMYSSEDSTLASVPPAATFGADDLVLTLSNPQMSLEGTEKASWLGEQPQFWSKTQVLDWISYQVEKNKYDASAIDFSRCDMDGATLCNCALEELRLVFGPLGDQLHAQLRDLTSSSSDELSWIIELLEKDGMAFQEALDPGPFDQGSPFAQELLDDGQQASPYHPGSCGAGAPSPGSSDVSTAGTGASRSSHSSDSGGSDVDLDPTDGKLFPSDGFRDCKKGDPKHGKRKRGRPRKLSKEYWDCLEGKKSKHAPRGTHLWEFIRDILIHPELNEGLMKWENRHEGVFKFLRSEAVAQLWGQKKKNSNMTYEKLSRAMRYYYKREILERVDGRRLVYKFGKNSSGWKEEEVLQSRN
Summary of the method: as §1

ETV1 = ETV1 (Homo sapiens, UniProt P50549 1-477)
ETV1, sequence (P50549 whole entry): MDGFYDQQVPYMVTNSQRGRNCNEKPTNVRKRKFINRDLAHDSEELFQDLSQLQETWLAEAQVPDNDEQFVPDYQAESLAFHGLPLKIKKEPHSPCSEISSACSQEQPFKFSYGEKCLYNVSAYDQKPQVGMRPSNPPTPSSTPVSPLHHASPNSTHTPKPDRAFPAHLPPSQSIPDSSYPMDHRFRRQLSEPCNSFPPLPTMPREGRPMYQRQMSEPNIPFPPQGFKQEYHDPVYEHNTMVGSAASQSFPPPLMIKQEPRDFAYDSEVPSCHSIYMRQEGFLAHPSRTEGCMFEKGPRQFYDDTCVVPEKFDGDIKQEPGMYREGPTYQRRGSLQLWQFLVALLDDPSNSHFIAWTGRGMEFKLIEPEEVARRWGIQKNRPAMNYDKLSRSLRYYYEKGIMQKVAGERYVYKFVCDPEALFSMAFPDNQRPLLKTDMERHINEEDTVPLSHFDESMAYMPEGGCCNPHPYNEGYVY
Summary of the method: as §1

ERF = biological target: T8, ERF (Homo sapiens, UniProt P50548 1-548)
T8 sequence: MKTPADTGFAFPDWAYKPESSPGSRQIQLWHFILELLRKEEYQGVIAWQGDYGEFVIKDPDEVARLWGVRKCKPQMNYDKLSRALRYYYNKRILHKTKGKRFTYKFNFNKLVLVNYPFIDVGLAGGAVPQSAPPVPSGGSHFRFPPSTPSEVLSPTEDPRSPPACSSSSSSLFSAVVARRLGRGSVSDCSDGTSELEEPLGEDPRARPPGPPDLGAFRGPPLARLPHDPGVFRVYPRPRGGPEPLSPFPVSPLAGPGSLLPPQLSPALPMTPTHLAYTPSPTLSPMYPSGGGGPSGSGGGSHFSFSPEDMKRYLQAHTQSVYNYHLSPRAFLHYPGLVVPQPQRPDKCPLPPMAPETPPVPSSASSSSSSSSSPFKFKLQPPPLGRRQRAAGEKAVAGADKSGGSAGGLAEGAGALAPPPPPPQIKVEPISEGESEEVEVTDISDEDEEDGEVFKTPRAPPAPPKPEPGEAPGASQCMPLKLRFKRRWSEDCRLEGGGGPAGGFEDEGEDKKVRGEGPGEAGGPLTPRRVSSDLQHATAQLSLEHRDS
Summary of the method: as §1

ETV3L = biological target: T9, ETV3L (Homo sapiens, UniProt Q6ZN32 1-361)
T9 sequence: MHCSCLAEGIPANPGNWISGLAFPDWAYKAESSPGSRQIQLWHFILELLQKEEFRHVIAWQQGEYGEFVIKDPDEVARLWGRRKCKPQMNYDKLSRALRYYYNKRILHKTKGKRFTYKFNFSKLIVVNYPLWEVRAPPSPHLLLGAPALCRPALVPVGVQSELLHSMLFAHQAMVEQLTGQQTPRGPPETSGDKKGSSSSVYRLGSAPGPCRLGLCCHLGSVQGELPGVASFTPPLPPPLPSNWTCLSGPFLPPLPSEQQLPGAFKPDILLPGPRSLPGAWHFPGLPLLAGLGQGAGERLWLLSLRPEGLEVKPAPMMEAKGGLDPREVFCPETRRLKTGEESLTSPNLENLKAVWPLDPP
Summary of the method: as §1

SPDEF = biological target: T10, SPDEF (Homo sapiens, UniProt O95238 1-335)
T10 sequence: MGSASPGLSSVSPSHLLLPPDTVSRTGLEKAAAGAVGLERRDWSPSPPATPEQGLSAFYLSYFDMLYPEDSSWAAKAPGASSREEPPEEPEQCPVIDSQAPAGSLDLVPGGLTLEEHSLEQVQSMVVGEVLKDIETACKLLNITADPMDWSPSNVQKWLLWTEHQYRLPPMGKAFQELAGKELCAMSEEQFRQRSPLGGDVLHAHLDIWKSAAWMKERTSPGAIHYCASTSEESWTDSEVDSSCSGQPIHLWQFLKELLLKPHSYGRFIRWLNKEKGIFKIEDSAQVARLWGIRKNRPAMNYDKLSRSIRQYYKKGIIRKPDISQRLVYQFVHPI
Summary of the method: as §1

ETV3 = biological target: T11, ETV3 (Homo sapiens, UniProt P41162-2 1-143)
T11 sequence: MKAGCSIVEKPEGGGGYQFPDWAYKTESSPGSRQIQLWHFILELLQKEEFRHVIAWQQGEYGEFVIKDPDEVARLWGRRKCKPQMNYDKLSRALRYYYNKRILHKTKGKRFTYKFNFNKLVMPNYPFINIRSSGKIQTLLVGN
Summary of the method: as §1

ETV6 = ETV6 (Homo sapiens, UniProt P41212 1-452)
ETV6, sequence (P41212 whole entry): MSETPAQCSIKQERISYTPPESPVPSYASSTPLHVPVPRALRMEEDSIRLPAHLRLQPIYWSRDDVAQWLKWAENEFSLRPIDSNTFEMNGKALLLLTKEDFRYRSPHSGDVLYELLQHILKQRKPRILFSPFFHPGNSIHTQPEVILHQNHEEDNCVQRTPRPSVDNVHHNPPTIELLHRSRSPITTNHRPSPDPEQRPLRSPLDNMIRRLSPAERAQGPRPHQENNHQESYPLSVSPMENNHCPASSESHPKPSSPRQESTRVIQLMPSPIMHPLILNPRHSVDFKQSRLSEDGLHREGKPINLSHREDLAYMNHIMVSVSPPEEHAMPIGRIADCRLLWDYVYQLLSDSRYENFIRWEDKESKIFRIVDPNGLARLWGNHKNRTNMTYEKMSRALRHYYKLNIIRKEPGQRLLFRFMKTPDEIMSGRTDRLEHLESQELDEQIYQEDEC
Summary of the method: as §1

CGCGCC
binding signal (ELK1): 1.01 fold enrichment (6-mer frequency, TF over GST control) | binding signal (GABPA): 1.03 fold enrichment (6-mer frequency, TF over GST control) | binding signal (ERG): 1.03 fold enrichment (6-mer frequency, TF over GST control) | binding signal (ELF1): 1.06 fold enrichment (6-mer frequency, TF over GST control) | binding signal (EHF): 1.05 fold enrichment (6-mer frequency, TF over GST control) | binding signal (SPIB): 1 fold enrichment (6-mer frequency, TF over GST control) | binding signal (FEV): 1.08 fold enrichment (6-mer frequency, TF over GST control) | binding signal (ETV5): 1.11 fold enrichment (6-mer frequency, TF over GST control) | binding signal (ELF4): 1.05 fold enrichment (6-mer frequency, TF over GST control) | binding signal (ELK4): 1.15 fold enrichment (6-mer frequency, TF over GST control) | binding signal (ELF3): 1.05 fold enrichment (6-mer frequency, TF over GST control) | binding signal (ETV1): 1.14 fold enrichment (6-mer frequency, TF over GST control) | binding signal (ERF): 1.1 fold enrichment (6-mer frequency, TF over GST control) | binding signal (ETV3L): 1.05 fold enrichment (6-mer frequency, TF over GST control) | binding signal (SPDEF): 1.03 fold enrichment (6-mer frequency, TF over GST control) | binding signal (ETV3): 1.09 fold enrichment (6-mer frequency, TF over GST control) | binding signal (ETV6): 1 fold enrichment (6-mer frequency, TF over GST control)
